Compound activity: PubChem BioAssay, National Center for Advancing Translational Sciences (NCATS)
IMPase Li cell: cell-permeable IMPase inhibitors with lithium potentiation; CHO-M1 cells, IP1 TR-FRET (IP-One), carbachol + lithium; Potency, µM (series often up to 59.4 µM), most hits filed as inhibitors; actives 0.35% (n = 210,000);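 also: IP1 builds up when IMPase is blocked and the TR-FRET signal falls; nearly all actives have a fitted effect of over 50% in size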
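CHO cells stably expressing M1 receptor (2000/well) were cultured 16–30 h, then exposed to compounds with a small lithium addition for 30 min at 37C. IP1 was measured by TR-FRET competition; AC50 from Hill fits.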
NPSR antag: neuropeptide S receptor (human) antagonism, cAMP. CHO-NPSR cells, cAMP TR-FRET, antagonist mode. Q6W5P4. AID 1461. Potency, µM (titrated, usually from 38.3 µM), hits mostly inhibitors. actives 1% (n = 220,000); also: nearly all actives have a fitted effect of over 50% in size
Tb PFK block: T. brucei PFK enzyme inhibition | O15648 | T. brucei PFK, ADP-Glo luminescence | Potency, µM (doses to about 57.5 µM), most hits filed as inhibitors | actives 0.17% (n = 330,000) | AID 485367; also: nearly all actives have a fitted effect of over 60% in size
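1.25 nM PFK with 0.5 mM F6P and 0.1 mM ATP in 0.1 M TEA pH 8.0, 5 mM MgCl2, incubated 45 min at room temperature; ADP measured by ADP-Glo luminescence; compounds titrated up to 57 uM.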
MBNL1-CUG inh: blocks human MBNL1 binding to CUG repeat RNA; Q9NR56; TR-FRET MBNL1-His/biotin-(CUG)12 binding, 665/545 ratio; Potency, µM (series often up to 57.5 µM), actives largely listed as inhibitors; actives 0.036% (n = 280,000); active = well fitted inhibition curve with a large enough effect in the signal ratio, with a control signal flat, not every such curve was filed as active; inconclusive = small, poorly fitted or top-dose-only effect, or effect the other way, or a change in a side signal; inactive = no such curve, though single readings can be large or run the other way; the % refers to the signal ratio
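MBNL1-His + Biotin-(CUG)12, cpd titration 92 nM–58 uM; Tb anti-His Ab 0.055 ng/ul, SA-XL665 5 nM (final); 60 min RT; ratiometric 665/545 nm, Ex 340 nm; normalized to buffer and full-complex controls.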
RGS12 GoLoco inh: blocks human Gai1 binding to RGS12 GoLoco peptide, red readout; P63096; Gai1:RGS12 GoLoco peptide FP, rhodamine, 10 min; Potency, µM (titrated, usually from 61.6 µM), hits mostly inhibitors; actives 0.44% (n = 230,000); active = well fitted inhibition curve with a large enough effect, not every such curve was filed as active; inactive = no such curve, though single readings can be large or run the other way; also: nearly all actives have a fitted effect of over 30% in size
Target sequence (P63096 whole entry, looked up): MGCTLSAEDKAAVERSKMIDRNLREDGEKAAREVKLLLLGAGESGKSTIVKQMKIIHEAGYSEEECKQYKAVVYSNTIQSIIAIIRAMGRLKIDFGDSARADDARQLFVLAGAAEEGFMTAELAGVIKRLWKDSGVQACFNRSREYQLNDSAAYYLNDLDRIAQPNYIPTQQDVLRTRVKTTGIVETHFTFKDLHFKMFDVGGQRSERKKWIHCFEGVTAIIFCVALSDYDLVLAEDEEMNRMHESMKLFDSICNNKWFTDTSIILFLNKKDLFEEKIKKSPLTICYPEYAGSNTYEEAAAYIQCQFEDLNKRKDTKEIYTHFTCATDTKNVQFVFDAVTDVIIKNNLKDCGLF
Hits are given with their value; 0 = inactive; ? = inconclusive; - = no result given; [ ] = another dose, or the depositor's remark. The full list was thinned out, with hits kept by preference. Unless noted, calls follow the shape of the dose curve; as a rule, active = well fitted curve in the direction sought with a large enough effect; inconclusive = small, poorly fitted or top-dose-only effect, or another doubt; inactive = no such curve, though single readings can be large; an effect the other way counts as inactive or inconclusive.

SMILES | IMPase Li cell | NPSR antag | Tb PFK block | MBNL1-CUG inh | RGS12 GoLoco inh
Cn1c(=O)cc2c3c(c(N4CCCCC4)ccc31)C(=O)c1ccccc1-2 | - | 0 | 0 | ? | 16µM
O=C(/C=C/Nc1ccc(F)cc1F)c1cccs1 | 0 | 0 | ? | 0 | 0
O=C(O)COc1ccc(C(=O)c2cccs2)c(Cl)c1Cl | 0 | - | - | - | 0
COc1ccc2[nH]c(=O)c(CN(Cc3ccco3)C(c3nnnn3Cc3ccccc3)C(C)C)cc2c1 (stereo not drawn) | 0 | ? | 0 | 0 | 0
CNc1oc(-c2ccc(C)cc2)nc1P(=O)(c1ccccc1)c1ccccc1 | 0 | 13µM | 0 | 0 | 0
CCOC(=O)c1c(NC(=O)COC(=O)c2ncc(Cl)c(Cl)c2Cl)sc(C(=O)N(C)C)c1C | - | - | 0 | - | -
COCCOC(=O)c1[nH]c2c(c1C)C(=O)C(C(=O)OC)C(C)C2 (stereo not drawn) | 0 | 0 | 0 | 0 | 0
Cc1ccccc1CS(=O)(=O)c1nnc([C@H](CC(C)C)NC(=O)OC(C)(C)C)o1 | 0 | 10µM | 0 | 0 | 0
CC(=O)Nc1ccc(Nc2c3c4c(cccc4n(C)c2=O)C(=O)c2ccccc2-3)cc1 | 0 | 0 | 0 | ? | 14µM
COc1ccccc1NS(=O)(=O)c1cc(NC(=O)Nc2ccc(Cl)cc2Cl)ccc1N1CCCCC1 | 0 | 0 | 0 | 0 | 0
Cc1ccc2c(c1)S/C(=C/c1ccc[n+](C)c1)N2CCO | 0 | 0 | 0 | ? | 8.91µM
O=C(O)c1ccccc1NCc1ccco1 | - | 0 | 0 | 0 | 0
COc1cc2c(C#CCCCO)c(-c3ccsc3)oc(=O)c2cc1OC | - | - | 0 | - | -
CC1CN(S(=O)(=O)c2cccc(C(F)(F)F)c2)CC(C)O1 (stereo not drawn) | - | 0 | 0 | 0 | 0
COc1ccc(NC(=S)NC(NC(=O)c2cccc(C)c2)C(Cl)(Cl)Cl)c([N+](=O)[O-])c1 (stereo not drawn) | 0 | ? | 0 | ? | 0
COC(=O)c1cnn(-c2nc(OC)cc(OC)n2)c1C | 0 | 0 | 0 | 0 | 0
O=c1oc2ccccc2c2oc3cc(O)c(O)cc3c12 | 0 | 0 | 0 | 0 | 0
CCOC(=O)[C@H]1[C@H]2COc3ccccc3[C@@H]2N2C(=O)c3ccccc3NC(=O)[C@@]12C | - | - | 0 | - | -
Cc1cccc(CNc2nc(-c3ccc(C(=O)N(C)C)cc3)nc3ccccc23)c1 | 0 | - | - | - | 0
O=C1c2ccccc2C(=O)c2c1cccc2N1CCCC1 | 0 | 0 | 0 | ? | 0
COc1cc(C)ccc1OCc1cc(C(=O)NC(C)Cn2cncn2)no1 (stereo not drawn) | - | - | 0 | 0 | -
O=C(Nc1cc(Cl)ccc1O)c1cc2n(n1)C(C(F)(F)F)CC(c1ccc3c(c1)OCO3)N2 (stereo not drawn) | 0 | 6.31µM | 0 | 0 | 0
COc1cc2c3nnc(-c4ccc(F)cc4)c-3cn(Cc3ccccc3F)c2cc1OC | 0 | 0 | 0 | 0 | 0
CCN1/C(=C/c2ccc3ccccc3[n+]2CCCS(=O)(=O)[O-])C=Cc2cc(C)ccc21 | - | - | 0 | ? | -
O=C(Nc1cccc(C(F)(F)F)c1)Nc1ccc(N2CCCC2)c(S(=O)(=O)Nc2ccccc2Cl)c1 | 0 | 10µM | 0 | 0 | 0
SMILES | IMPase Li cell | NPSR antag | Tb PFK block | MBNL1-CUG inh | RGS12 GoLoco inh
Cc1noc(C)c1C(=O)N1CCC2(CCCN(C(=O)Nc3ccccc3)C2)CC1 | 0 | - | - | - | 0
CCN1/C(=C/c2ccc3ccccc3[n+]2CC)C=Cc2ccccc21 | 0 | 7.94µM | 0 | ? | 0
COC(=O)c1sc(NC(=O)c2c(OC)cccc2OC)c(C#N)c1C | 11.2µM | 0 | 0 | 0 | 0
CCOc1ccc(Br)cc1C(=O)Nc1ccc(C(=O)NCC(C)C)cc1 | 10µM | ? | 0 | 0 | 0
CCc1ccc(OCC(=O)Nc2ccc(-c3nc4ccccc4o3)c(O)c2)cc1 | 5.6µM | 0 | 0 | 0 | 0
N=C(N)SCc1nc(-c2ccc(Cl)cc2)no1 | 0 | - | - | - | 0[14.2 µM]
N#C/C(=C/c1ccc(N2CCOCC2)o1)c1ccc(Br)cc1 | 0 | 0 | 0 | 0 | 0
CCOc1ccc(/C(O)=C2/C(=O)C(=O)N(CCOCCO)C2c2cccnc2)cc1 (stereo not drawn) | 11µM | ? | 0 | 0 | 0
Oc1ccc(N=Cc2ccc(O)c(O)c2)cc1 | 0 | 0 | 0 | ? | 15.8µM
